# Measurements reported in ChEMBL document CHEMBL3988442, “University of Dundee, Small-Polar-MMV Screening Library” (2021).
# Screen size: about 69,000 compounds; about 1,000 (1.4%) showed an effect of 50% or more. What follows is part of a selection rich in strong results, with near analogues and random picks from the rest.
# System: Leishmania donovani
# Assay: Leishmania intramacrophage assay
# Type: functional, organism-based
# Design: scale not given: in the data most compounds retested in dose-response had high values
smiles,measurement,setting,value
COCC1CCCCN1C(=O)c1cc(-c2cccc(OC)c2)n[nH]1 (stereo not drawn),Percent Effect,"30.3 µM, […]",-0.5575%
COCC(=O)NCCc1nc(N(C)C)ncc1-c1ccncc1,Percent Effect,"30.3 µM, […]",29.7%
Cn1cc(CN2CC[C@@H]3[C@@H]2CCN3C(=O)c2cccc(F)c2)cn1.O=C(O)C(F)(F)F,Percent Effect,"30.3 µM, […]",56.05%
Cn1cc(C(=O)N2CC[C@@H]3[C@@H]2CCN3Cc2ccccc2)cn1.O=C(O)C(F)(F)F,Percent Effect,"30.3 µM, […]",4.091%
Cn1cc(C(=O)N2CC[C@@H]3[C@@H]2CCN3Cc2cccc(F)c2)cn1.O=C(O)C(F)(F)F,Percent Effect,"30 µM, 30.03 µM",2.666%
Cc1oncc1C(=O)N1CC[C@H]2CO[C@H](CN3CCCC3)[C@H]2C1,Percent Effect,"30.3 µM, […]",5.899%
COc1c(CNC2CCc3c(F)cccc32)c(C)nn1C.Cl (stereo not drawn),Percent Effect,30 µM,34.02%
COc1c(CNC2CCc3c(Cl)cccc32)c(C)nn1C.Cl (stereo not drawn),Percent Effect,"30 µM, 30.03 µM",56.04%
COc1c(CNC2CCOc3c(Cl)cccc32)c(C)nn1C.Cl (stereo not drawn),Percent Effect,"30.3 µM, […]",30.91%
COc1c(CNC2CCSc3ccc(F)cc32)c(C)nn1C.Cl (stereo not drawn),Percent Effect,"30 µM, 30.03 µM",60.68%
COc1c(CNC2CCCOc3ccc(F)cc32)c(C)nn1C.Cl (stereo not drawn),Percent Effect,"30.3 µM, […]",19.28%
COc1c(CNC2CCc3cc(F)ccc32)c(C)nn1C.Cl (stereo not drawn),Percent Effect,"30 µM, 30.03 µM",46.26%
COc1ccc(F)c(CNC2CCCc3nc(N(C)C)ncc32)c1 (stereo not drawn),Percent Effect,"30.3 µM, […]",34.48%
O=C(C1CCCC1)N1CC2(CCNC2)OCc2ccccc21 (stereo not drawn),Percent Effect,"30.3 µM, […]",12.94%
O=C(c1ccccc1)N1CC2(CCNC2)OCc2ccccc21 (stereo not drawn),Percent Effect,"30.3 µM, […]",23.45%
O=C(c1ccc(Cl)cc1)N1CC2(CCNC2)OCc2ccccc21 (stereo not drawn),Percent Effect,"30.3 µM, […]",67.31%
Cc1noc(CSc2ccc(C(F)(F)F)cn2)n1,Percent Effect,"30.3 µM, […]",27.73%
CCCc1nc(C)c(C(=O)NCCn2ccnc2)s1,Percent Effect,"30.3 µM, […]",-7.791%
CCOc1ccc(Cl)cc1C1CCCN1.Cl (stereo not drawn),Percent Effect,"30 µM, 30.03 µM",7.031%
Cl.O=C(OCC1CCCN1)c1cccc(NC(=O)c2ccco2)c1 (stereo not drawn),Percent Effect,"30.3 µM, […]",19.64%
O=C1NCCCc2[nH]c(Cc3cccc(Cl)c3)nc21,Percent Effect,"30.3 µM, […]",16.75%
O=C(NCCc1cccc(Cl)c1)C1CCOCC1,Percent Effect,"30.3 µM, […]",-10.81%
Cl.Cl.Clc1cccc(C[C@@H]2NCCC[C@@H]2Nc2cccc(Cl)c2)c1,Percent Effect,"30.3 µM, […]",98%
O=C(C[S+]([O-])Cc1cccc(Cl)c1)NC1CCCC1 (stereo not drawn),Percent Effect,"30.3 µM, […]",13.89%
Cl.Clc1cccc(N[C@H]2CCCN[C@H]2Cc2ccccc2)c1,Percent Effect,"30.3 µM, […]",98.49%
Cl.Cl.Clc1cccc(C[C@@H]2NCCC[C@@H]2Nc2ccccc2)c1,Percent Effect,"30.3 µM, […]",98.87%
O=C(Cc1cccc(Cl)c1)N[C@@H]1CCNC[C@H]1O,Percent Effect,"30 µM, 30.03 µM",-4.847%
CCn1cc2c(n1)C(COC)CN(Cc1ccccn1)C2 (stereo not drawn),Percent Effect,"30 µM, 30.03 µM",-30.8%
O=C(c1csc(-c2ncccn2)n1)N1CCN(C2CCCC2)CC1,Percent Effect,"30.3 µM, […]",15.8%
COc1cc(N2C[C@@H]3COC[C@]3(COc3ccccn3)C2)ncn1.O=C(O)C(F)(F)F.O=C(O)C(F)(F)F,Percent Effect,"30.3 µM, […]",12.8%
COc1cc(N2C[C@@H]3COC[C@]3(COc3ccc(C#N)cn3)C2)ncn1,Percent Effect,"30 µM, 30.03 µM",56.85%
N#Cc1ccc(OC[C@]23COC[C@H]2CN(c2ncccn2)C3)nc1,Percent Effect,"30.3 µM, […]",-11.64%
Cc1csc(NC(=O)[C@@H]2C[C@H]3[C@H](CCN3S(C)(=O)=O)O2)n1,Percent Effect,"30.3 µM, […]",37.69%
CCOCCNc1nc(C2CCCC2)nc2c1cnn2C,Percent Effect,"30 µM, 30.03 µM",33.9%
Cn1ncc2c(NCCOc3ccc(F)cc3)nc(C3CCCC3)nc21,Percent Effect,"30 µM, 30.03 µM",50.15%
Cn1ncc2c(NCCCOc3cccnc3)nc(C3CCCC3)nc21,Percent Effect,"30.3 µM, […]",7.938%
CC[C@H]1CN(C(=O)C2CC2)CC[C@H]1CC(=O)NCCN1CCOCC1,Percent Effect,"30.3 µM, […]",-123.3%
CN(Cc1n[nH]c2c1CCCC2)C(=O)c1cccc(CCC(C)(C)O)c1,Percent Effect,"30.3 µM, […]",22.46%
CN(Cc1n[nH]c2c1CCC2)C(=O)c1cccc(CCC(C)(C)O)c1,Percent Effect,"30.3 µM, […]",57.38%
CN(Cc1cc[nH]n1)C(=O)c1cccc(CCC(C)(C)O)c1,Percent Effect,"30 µM, 30.03 µM",14.32%
N#Cc1ccc(CN2CCN(C(=O)c3cc(C4CC4)[nH]n3)CC2)cc1,Percent Effect,"30 µM, 30.03 µM",47.32%
CC(C)(C)CN(CCC#N)C(=O)c1cccc(CN2CCCC2)c1,Percent Effect,"30.3 µM, […]",15.51%
Cc1cccnc1C(=O)N1CCCC(c2[nH]ncc2S(C)(=O)=O)C1 (stereo not drawn),Percent Effect,"30 µM, 30.03 µM",-23.25%
CC(=O)N1CC[C@]2(O)CCN(Cc3nc(C)c[nH]3)C[C@@H]2C1,Percent Effect,"30.3 µM, […]",3.766%
O=C(O)C(F)(F)F.c1cnc(N2C[C@H]3CCN(CC4CC4)C[C@H]3C2)cn1,Percent Effect,"30.3 µM, […]",30.4%
O=C(C1CCCC1)N1C[C@@H]2CCN(c3cnccn3)C[C@@H]2C1.O=C(O)C(F)(F)F,Percent Effect,"30.3 µM, […]",10.31%
O=C(O)C(F)(F)F.O=C(O)C(F)(F)F.c1cnc(N2C[C@H]3CCN(CCN4CCCC4)C[C@H]3C2)cn1,Percent Effect,"30.3 µM, […]",50.81%
COC(=O)c1ccc(OC)c(OC23CCCN(CC2)C3)c1 (stereo not drawn),Percent Effect,"30.3 µM, […]",-2.222%
COc1ccc(SCC2CNc3nc4ccccc4c(=O)n32)cc1 (stereo not drawn),Percent Effect,"30.3 µM, […]",24.33%
O=C(NCCNc1ccc(C(F)(F)F)cn1)c1ccc(F)cc1Cl,Percent Effect,30 µM,35.81%
Cc1nccn1CCC1CCCCN1Cc1ccc(O)cc1Cl (stereo not drawn),Percent Effect,"30.3 µM, […]",62.65%
Cc1cc2c(cc1CN1CCCCC1CCn1ccnc1C)OCO2 (stereo not drawn),Percent Effect,"30.3 µM, […]",16.68%
Cc1nccn1CCC1CCCCN1Cc1ccncc1 (stereo not drawn),Percent Effect,"30 µM, 30.03 µM",14.55%
COc1ccccc1CCN1CCCC(CN(C)Cc2ccc(C)o2)C1 (stereo not drawn),Percent Effect,"30.3 µM, […]",51.06%
COc1ccc(CCN2CCCC(CN(C)Cc3ccc(C)o3)C2)cc1 (stereo not drawn),Percent Effect,"30 µM, 30.03 µM",48.36%
COc1ccccc1CCN1CCCC(CN(C)Cc2c[nH]c(C)n2)C1 (stereo not drawn),Percent Effect,"30.3 µM, […]",23.77%
CN(C)S(=O)(=O)N1CCC(Oc2ccc(C#N)cc2)CC1,Percent Effect,"30 µM, 30.03 µM",23.32%
COCCNC(=O)CCn1ncc2c(Cl)cccc21,Percent Effect,"30.3 µM, […]",-81.24%
CN(C)C(=O)CNC(=O)CCn1ncc2c(Cl)cccc21,Percent Effect,"30 µM, 30.03 µM",13.94%
CN(C)CCNC(=O)CCn1ncc2c(Cl)cccc21,Percent Effect,"30.3 µM, […]",55.96%
CCN(CC)CC(=O)NCc1cccnc1-n1cnc2ccccc21,Percent Effect,"30.3 µM, […]",12.53%
Cc1nc(CNc2ccc(C(=O)NCc3ccco3)cc2C)no1,Percent Effect,"30.3 µM, […]",3.169%
COc1cc(N2CC[C@H](O)[C@@H]2Cc2ccccc2)ncn1,Percent Effect,"30.3 µM, […]",33.09%
COc1cc(N2CC[C@H](O)[C@@H]2Cc2cccnc2)ncn1,Percent Effect,"30.3 µM, […]",5.968%
COc1cc(N2CC[C@@H](O)[C@@H]2Cc2ccccc2)ncn1,Percent Effect,"30.3 µM, […]",51.86%
Cc1cc(C(=O)N2CC[C@@]3(C[C@@H](NS(C)(=O)=O)CCO3)C2)no1,Percent Effect,"30.3 µM, […]",13.02%
O=C(CCn1cncn1)NCCOc1cccc(Cl)c1,Percent Effect,"30.3 µM, […]",-12.3%
Cc1c(C(C)NC2CCCC2)cnn1-c1ccc(F)cc1F (stereo not drawn),Percent Effect,"30.3 µM, […]",6.771%
CC(=O)N1CCC(NC(C)c2cnn(-c3ccc(F)cc3F)c2C)CC1 (stereo not drawn),Percent Effect,"30.3 µM, […]",3.786%
Cc1c(C(C)NC2CCN(C(C)C)CC2)cnn1-c1ccc(F)cc1F (stereo not drawn),Percent Effect,"30.3 µM, […]",61.65%
CCN(CCOC)C(=O)c1ccc2c(c1)nc(N1CC[C@H](O)C1)n2C,Percent Effect,"30.3 µM, […]",20.98%
COc1c(CNCc2ccc3c(c2)OCCO3)c(C(C)C)nn1C,Percent Effect,30 µM,-2.541%
CCc1nc(C)c(CN2CCN(c3ncnc4c(C)csc34)CC2)[nH]1,Percent Effect,"30.3 µM, […]",24.01%
CCc1nc(C)c(CN2CCN(c3ncnc4scc(C)c34)CC2)[nH]1,Percent Effect,"30.3 µM, […]",-3.854%
Cc1n[nH]c(CN2CCN(c3ncnc4scc(C)c34)CC2)c1Cl,Percent Effect,"30.3 µM, […]",71.39%
Cc1ccccc1CCNC(=O)C1CC(=O)N(CC(F)(F)F)C1 (stereo not drawn),Percent Effect,"30 µM, 30.03 µM",9.865%
O=C(NCCn1ccnc1)N1CCCC1c1ccc2c(c1)OCCO2 (stereo not drawn),Percent Effect,30 µM,14.25%
CC(C)(C(=O)NCc1n[nH]c(=O)[nH]1)c1ccc(F)cc1,Percent Effect,"30.3 µM, […]",17.25%
Cc1cc(=O)n2nc(Oc3cc(Cl)cc(Cl)c3)sc2n1,Percent Effect,"30.3 µM, […]",-38.32%
Cc1cc(=O)n2nc(Oc3ccc(Cl)c(C)c3)sc2n1,Percent Effect,"30.3 µM, […]",74.91%
Cc1cc(=O)n2nc(Oc3ccc(F)c(F)c3)sc2n1,Percent Effect,"30.3 µM, […]",-0.08982%
COC(=O)NC1(C(=O)NCc2ccc(-c3ccn[nH]3)cc2)CCCC1,Percent Effect,"30.3 µM, […]",3.496%
CCNC(=O)c1sccc1N(C)S(=O)(=O)c1ccc(Cl)cc1,Percent Effect,"30.3 µM, […]",2.943%
CNC(=O)c1sccc1N(C)S(=O)(=O)c1ccc(Cl)cc1,Percent Effect,"30.3 µM, […]",77.15%
CC(C)NC(=O)c1sccc1N(C)S(=O)(=O)c1ccc(Cl)cc1,Percent Effect,"30 µM, 30.03 µM",7.242%
Cc1ccc(C(=O)NCC(C)CN2CCCC2=O)c(=O)[nH]1 (stereo not drawn),Percent Effect,"30.3 µM, […]",59.27%
Cc1ccc(C(=O)NC(CN2CCCC2=O)c2ccccc2)c(=O)[nH]1 (stereo not drawn),Percent Effect,"30 µM, 30.03 µM",-14.78%
Cc1ccc(C(=O)NC(C)CN2CCCC2=O)c(=O)[nH]1 (stereo not drawn),Percent Effect,"30 µM, 30.03 µM",6.193%
Nc1nc(N)c2c(n1)OC1(CCCN(Cc3nccs3)CC1)C2 (stereo not drawn),Percent Effect,"30.3 µM, […]",27.22%
Cc1nonc1CN(C)c1nc(-c2ccco2)nc2c1CCN(C)CC2,Percent Effect,"30.3 µM, […]",55.96%
Cc1noc(CN(C)c2nc(-c3ccco3)nc3c2CCN(C)CC3)n1,Percent Effect,"30.3 µM, […]",-34.19%
Cc1cc(CN(C)c2nc(-c3ccco3)nc3c2CCN(C)CC3)on1,Percent Effect,"30.3 µM, […]",-83.89%
Cc1cccc(CN2C(=O)CO[C@@H]3CN(Cc4cnn(C)c4)C[C@H]32)c1.O=C(O)C(F)(F)F.O=C(O)C(F)(F)F,Percent Effect,"30.3 µM, […]",15.94%
CC(C)(C)CNC(=O)c1ccc(C(=O)O)cn1,Percent Effect,"30.3 µM, […]",-11.9%
CC(C)(C)CNC(=O)c1ccc(C(=O)O)nc1,Percent Effect,"30.3 µM, […]",60.75%
CC(C)(C)CNC(=O)c1ccc(C(=O)O)cc1,Percent Effect,"30.3 µM, […]",40.51%
Cc1ccc(-c2ncc(CN3CCOC(c4ccco4)C3)s2)o1 (stereo not drawn),Percent Effect,"30.3 µM, […]",-6.468%
COC(=O)CCCN(C)C(c1cccnc1)c1ccc(F)cc1F (stereo not drawn),Percent Effect,"30.3 µM, […]",21.57%
